Assay outcomes deposited in PubChem BioAssay by several laboratories.
This is a sample that favours compounds with a hit; in the whole collection about 3.2% have one here.
rCAG RNA binder: molecules binding r(CAG) RNA repeats; hit rate 1.3% among 370,000; AID 651821; r(CAG) RNA repeat, TO-PRO-1 dye displacement fluorescence; inhibition, % at 3 µM;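 active = inhibition above the plate cutoff, the mean of all test compounds on that plate plus 3 SD, cut at about 35% in these data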;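 also: higher means more dye released from RNA so lower well fluorescence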
DSG3 Ab inh: inhibitors of pemphigus antibody binding to human desmoglein-3. P32926. DSG3-coupled beads, scFv-anti-DSG3-GFP binding, flow cytometry; active compounds read low. binding (percent of control), % at 10 µM. hit rate 0.48% among 310,000;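 active = binding more than 3 SD below its plate's average and above zero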;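 also: hits lower antibody fragment binding to DSG3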
Target sequence (P32926 whole entry, looked up, the tested form may be a part): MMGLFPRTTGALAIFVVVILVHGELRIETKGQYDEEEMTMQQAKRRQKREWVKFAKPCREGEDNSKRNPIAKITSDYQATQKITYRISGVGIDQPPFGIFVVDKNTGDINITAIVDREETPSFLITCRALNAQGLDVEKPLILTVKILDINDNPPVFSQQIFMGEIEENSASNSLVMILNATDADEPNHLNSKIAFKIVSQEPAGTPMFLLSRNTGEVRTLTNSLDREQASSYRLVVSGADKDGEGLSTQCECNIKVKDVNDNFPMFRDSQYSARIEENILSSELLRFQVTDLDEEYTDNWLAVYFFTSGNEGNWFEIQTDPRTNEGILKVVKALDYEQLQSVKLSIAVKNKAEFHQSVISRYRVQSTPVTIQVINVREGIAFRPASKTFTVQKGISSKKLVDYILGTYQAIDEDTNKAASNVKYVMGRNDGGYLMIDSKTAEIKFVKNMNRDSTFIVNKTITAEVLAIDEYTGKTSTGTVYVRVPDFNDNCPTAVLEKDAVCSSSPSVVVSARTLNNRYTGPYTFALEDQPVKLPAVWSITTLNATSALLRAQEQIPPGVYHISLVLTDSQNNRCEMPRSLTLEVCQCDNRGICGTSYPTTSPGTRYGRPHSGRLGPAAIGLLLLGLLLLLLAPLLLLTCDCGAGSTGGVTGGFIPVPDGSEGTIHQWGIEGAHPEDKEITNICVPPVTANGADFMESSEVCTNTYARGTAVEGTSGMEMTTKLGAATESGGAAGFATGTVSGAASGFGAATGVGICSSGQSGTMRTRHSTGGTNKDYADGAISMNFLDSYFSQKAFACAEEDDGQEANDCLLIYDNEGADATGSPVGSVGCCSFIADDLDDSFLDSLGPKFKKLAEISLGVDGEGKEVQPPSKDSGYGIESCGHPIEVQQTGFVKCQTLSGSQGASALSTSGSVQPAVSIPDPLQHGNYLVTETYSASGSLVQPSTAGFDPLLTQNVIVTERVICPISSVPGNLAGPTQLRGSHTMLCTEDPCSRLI
NadD inh: NadD (S. aureus) enzyme inhibition; inhibition, % at 20 µM; purified NadD enzyme, colorimetric absorbance read-out; AID 602399; hit rate 0.78% among 360,000; in the data active = inhibition above about 26%
MsrA act: bovine methionine sulfoxide reductase A activation; purified bovine MsrA, absorbance read-out; activation, % at 10.6 µM; hit rate 0.3% among 360,000; AID 602163; in the data active = activation above about 7.5%
MsrA inh: bovine MsrA inhibition. AID 651718. hit rate 0.75% among 360,000. purified bovine MsrA, absorbance read-out. inhibition, % at 15.5 µM
DAGLB inhibitor: blocks human DAGLB lipase activity | Q8NCG7 | HEK293T DAGLB membrane lysate, EnzChek fluorogenic substrate | inhibition, % at 5.17 µM | hit rate 0.059% among 340,000 | AID 504411; in the data active = inhibition above about 34%
MsrA inh confirm: bovine MsrA inhibition, confirmed; AID 651822; inhibition, % at 15.5 µM; shares compounds with MsrA inh; purified bovine MsrA, absorbance read-out; hit rate 41% among 2,300;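 also: coupled to thioredoxin reductase with NADPH and selenocystamine and DMSO as substrate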
Large screens that a line does not name were inactive (follow-up assays come after a bar, where shown). Rule as the data show it, unless noted: active = inhibition above about 4.5%; inactive = the rest.

COc1ccccc1/C=C1/SC(=S)N(CCC(=O)Nc2cccnc2)C1=O	none
Cc1c(N=Nc2ccc(O)cc2)c(=O)n(-c2ccccc2)n1C	MsrA inh 5.2 | MsrA inh confirm inactive
Cc1c(Cc2ccccc2)c(=O)oc2c(CN(C)C)c(O)c(Cl)cc12	none (no result: DSG3 Ab inh)
CC1(C(=O)NCc2cccnc2)Cc2c(-c3cccc(C(F)(F)F)c3)ccnc2O1 (stereo unspecified)	none (no result: DSG3 Ab inh, DAGLB inhibitor)
N#C/C(=N/Nc1ccc(S(=O)(=O)N2CCOCC2)cc1)C(N)=O	MsrA inh 6.6 | MsrA inh confirm inactive
O=C1OC(c2ccco2)=N/C1=C\c1ccc(-c2cccc(C(F)(F)F)c2)o1	MsrA inh 5.6 | MsrA inh confirm inactive
COc1ccc(/C=C2\Oc3cc(OCC(=O)N4CC(O)C[C@H]4C(=O)O)ccc3C2=O)cc1OC (stereo partly specified)	none
Oc1ccc(/C=N/Nc2ccc(C(F)(F)F)cn2)cc1	MsrA inh 5.5 | MsrA inh confirm inactive
CC[n+]1ccc(/C=C/c2ccc(N(C)C)cc2)c2ccccc21	none
Clc1cccc(-c2ccc(/C=N/n3cnnc3)o2)c1Cl	none
COc1cccc(-c2ccnc3[nH]n(-c4ccccc4)c(=O)c23)c1	none
O=C(O)Cc1sc(Nc2ccccc2)nc1-c1cccs1	MsrA inh 4.9 | MsrA inh confirm inactive
COc1ccc(CC(=O)N/N=C/C=C/c2ccc3c(c2)OCO3)cc1OC	MsrA inh 5.9 (no result: DAGLB inhibitor) | MsrA inh confirm inactive
Cc1ccc(C)c(NC(=O)/C(C#N)=C/c2ccc[nH]2)c1	MsrA inh 9.3 | MsrA inh confirm 11
COc1cc(OC)c(OC)cc1/C=N/NC(=S)NCCN1CCOCC1	MsrA inh 5.1 | MsrA inh confirm inactive
Cn1c(=O)c2c(ncn2CC(=O)N/N=C/c2ccco2)n(C)c1=O	none
CCOc1ccc(/C=C/C(=O)c2c(O)cc(C)oc2=O)cc1	none
NC(=O)NC(=O)CC1S/C(=N/N=C/c2ccccc2)NC1=O (stereo unspecified)	MsrA inh 5.3 | MsrA inh confirm inactive
O=C(COC(=O)c1cc(=O)[nH]c2ccccc12)NCc1cccs1	none
CCN(C(=O)CCS(=O)(=O)c1ccc(Br)cc1)c1ccc2c(c1)OCO2	MsrA inh 14.2 | MsrA inh confirm 7.3
O=c1[nH]c(-[n+]2ccccc2)c(/C=N/N=C(\[O-])c2ccccc2)s1	MsrA inh 5.0 | MsrA inh confirm 5.2
CN(C)c1ccc(C=NCC2COc3ccccc3O2)cc1 (stereo unspecified)	MsrA inh 5.5 | MsrA inh confirm 5.2
Cc1ccc(C)c(N2CCN(S(=O)(=O)c3c(C)[nH]c(C)c3C(=O)N3CCCCC3)CC2)c1	none
CC(=O)Cc1nsc(NC(=O)c2ccc(-c3ccc(F)cc3)o2)n1	MsrA inh 7.0 | MsrA inh confirm 5.4
CC[C@@H]1C=C(C(=O)O)[C@H](c2ccc(C)cc2)N1S(=O)(=O)c1ccc(C)cc1	none
Cn1c(/C(C#N)=C/Nc2ccccn2)nc2ccccc21	MsrA inh 6.8 | MsrA inh confirm inactive
COc1ccc(/C=C\C(=O)c2c(O)ccc3c(C)cc(=O)oc23)cc1	MsrA inh 5.3 | MsrA inh confirm inactive
NC(=O)c1ccccc1NS(=O)(=O)c1ccccc1	none
O=C(O)c1ccc(/C=C/c2ccc3cccc(O)c3n2)cc1	MsrA inh 5.6 | MsrA inh confirm 5.3
CC(=O)c1cccc(CN(C)CC2CCCN(CCc3ccccc3C)C2)c1 (stereo unspecified)	none
O=C(O)c1cccc(NS(=O)(=O)c2ccc3c(c2)C(=O)c2ccccc2C3=O)c1	MsrA inh 33 | MsrA inh confirm 25
CCOC(=O)c1ccc(NC(=O)CCNC(=O)c2ccc([N+](=O)[O-])cc2)cc1	none
CCOC(=O)/C(C#N)=C1/C=CN(C)C=N1	MsrA inh 7.4 (no result: DSG3 Ab inh) | MsrA inh confirm 5.7
O=C1N/C(=N\N=C\c2cccs2)SC1Cc1cccc(Cl)c1Cl (stereo unspecified)	none
Cc1ccc(/C=N\Nc2cn[nH]c(=O)c2Cl)cc1	MsrA inh 7.8 | MsrA inh confirm 6.6
Fc1cccc(/C=N/Nc2ncnc3nc[nH]c23)c1	MsrA inh 5.2 | MsrA inh confirm inactive
O=C(Nc1ccccc1)c1ccc(S(=O)(=O)N2CCCC2)cc1	none
COC(=O)C1CN(Cc2ccc(Cl)cc2)CCS(=O)(=O)N1Cc1cn(Cc2ccc(Cl)cc2)nn1 (stereo unspecified)	none (no result: DSG3 Ab inh, NadD inh, MsrA act, MsrA inh, DAGLB inhibitor)
O=C(O)CNc1nc(-c2ccccc2)nc2c1oc1ccccc12	none
CSCCC(NC(=O)C12CC3CC(CC(C3)C1)C2)C(=O)OCC(=O)c1ccc(Cl)cc1 (stereo unspecified)	none (no result: DSG3 Ab inh)
O=C(NCCc1ccccc1F)c1ccc2c(c1)ncn2C1CCCCC1	none (no result: DSG3 Ab inh, NadD inh, MsrA act, MsrA inh, DAGLB inhibitor)
COc1cc(NC(=O)c2ccno2)cc(C(=O)Nc2cccc(C(F)(F)F)c2)c1	none
CC(/C=N/NC(=O)c1sc(N)nc1C)=C\c1ccccc1	MsrA inh 6.7 | MsrA inh confirm inactive
CCCNC(=O)Nc1ccc(C)cc1C	none
Cc1nc2c(o1)C(=O)c1ccccc1C2=Nc1ccccc1	MsrA inh 8.9 (no result: DSG3 Ab inh) | MsrA inh confirm 15
CC(C)(C)C(C(=O)NCc1ccccc1)N1CCN(C(=O)C2CCCO2)CC1 (stereo unspecified)	none (no result: DSG3 Ab inh, NadD inh, MsrA act, DAGLB inhibitor)
CC(C)c1ccc(CNC(=O)C(=O)Nc2nccs2)cc1	none
CCn1c(NCc2ccc(N(C)C)cc2)nc2ccccc21	none (no result: DSG3 Ab inh)
O=C(NC1CCCCN(Cc2cccc(Cl)c2)C1=O)c1ccccn1 (stereo unspecified)	none (no result: DSG3 Ab inh, NadD inh, MsrA act, MsrA inh, DAGLB inhibitor)
O=C(NCC1CC1)c1cc([N+](=O)[O-])cc([N+](=O)[O-])c1	MsrA inh 8.5 | MsrA inh confirm 7.1
CCn1cc(C(=O)N2CCN(c3ccc(C(C)=O)cc3)CC2)c2cc(OC)c(OC)cc2c1=O	MsrA inh 6.5 | MsrA inh confirm inactive
C/C(=C\C=C\c1ccccc1)C(=O)c1c(C)cc(C)[nH]c1=O	MsrA inh 7.4 | MsrA inh confirm 5.9
N#Cc1c(/N=C/c2ccc(-c3ccc(C(=O)O)c(Cl)c3)o2)sc2c1CCCC2	MsrA inh 7.0 (no result: DSG3 Ab inh) | MsrA inh confirm inactive
NC(=O)c1ccsc1NC(=O)COC(=O)/C=C/c1ccccc1[N+](=O)[O-]	MsrA inh 11.5 | MsrA inh confirm 9.4
COc1ccc(/C=C2\Oc3cc(OCC(=O)N4CC(O)C[C@H]4C(=O)O)ccc3C2=O)c(OC)c1OC (stereo partly specified)	MsrA inh 4.9 | MsrA inh confirm inactive
COC(=O)N1[C@H](C)C=C[C@]1(Cc1ccccc1)C(=O)NCCCNc1ncc(C(F)(F)F)cc1Cl	MsrA inh 37.1 | MsrA inh confirm 36.8
Cc1ccccc1N=C/C=C1\N(C)c2ccccc2C1(C)C	none
COc1ccc(/C=N/NC(=O)c2[nH]c(C)c(C(=O)N/N=C/c3ccc(OC)cc3)c2C)cc1	MsrA inh 4.9 | MsrA inh confirm 5.5
CN(C)/C=N/c1ncc(C(=O)c2ccccc2)s1	MsrA inh 5.6 | MsrA inh confirm 4.7
COc1ccc(N2CCN(CCNS(=O)(=O)c3cccs3)CC2)cc1	none (no result: DSG3 Ab inh, NadD inh, MsrA act, MsrA inh, DAGLB inhibitor)
COc1ccccc1/C=C/C=N/NC(=O)Cc1cccn1C	MsrA inh 5.8 | MsrA inh confirm 4.9
